The results in this text go back to PubChem BioAssay (EPA / NIEHS).

Read-out in assay [1]: Interleukin-6 (IL6), IL6 (gene 3569)
In words: BSK_CASM3C_IL6: BioMAP Diversity Plus: CASM3C Assay for Interleukin-6 (IL6) Biomarker Activity for (AID 2283040). To be noted: primary human coronary artery smooth muscle cells; actives raise or lower the signal.

Read-out in assay [2]: Tissue plasminogen activator (tPA), PLAT (gene 5327)
In words: BSK_BE3C_tPA: BioMAP Diversity Plus: BE3C Assay for Tissue plasminogen activator (tPA) Biomarker Activity (AID 2283041).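 On outcome: tPA level quantified by ELISA one day after compound addition.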 As to conditions: primary human bronchial epithelial cells; actives raise or lower the signal. A digest of the protocol: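 Human primary bronchial epithelial cells were dosed with chemical and tPA biomarker levels measured by ELISA 24 hours later. Activity was fitted bidirectionally against DMSO as negative control and baseline.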

Read-out in assay [3]: Interleukin-8 (IL8), CXCL8 (gene 3576)
In words: BSK_CASM3C_IL8: BioMAP Diversity Plus: CASM3C Assay for Interleukin-8 (IL8) Biomarker Activity (AID 2283042).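 Further: IL-8 protein level quantified by ELISA.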 As to conditions: primary human coronary artery smooth muscle cells; actives raise or lower the signal.

Read-out in assay [4]: Human Leukocyte Antigen - DR isotype (HLADR), HLA-DRA (gene 3122)
In words: BSK_CASM3C_HLADR: BioMAP Diversity Plus: CASM3C Assay for Human Leukocyte Antigen - DR isotype (HLADR) Biomarker Activity (AID 2283043).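 Further: cell-surface HLA-DR protein level quantified by ELISA.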 To be noted: primary human coronary artery smooth muscle cells; actives raise or lower the signal.

Read-out in assay [5]: Macrophage colony-stimulating factor (MCSF), CSF1 (gene 1435)
In words: BSK_CASM3C_MCSF: BioMAP Diversity Plus: CASM3C Assay for Macrophage colony-stimulating factor (MCSF) Biomarker Activity (AID 2283044).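 Further: M-CSF protein amount quantified by ELISA after 24 h exposure.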 To be noted: primary human coronary artery smooth muscle cells; actives raise or lower the signal.

Read-out in assay [6]: Low-density lipoprotein receptor (LDLR), LDLR (gene 3949)
Put plainly: BSK_CASM3C_LDLR: BioMAP Diversity Plus: CASM3C Assay for Low-density lipoprotein receptor (LDLR) Biomarker Activity (AID 2283045).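 Further: LDLR protein level on the cell surface quantified by ELISA.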 To be noted: primary human coronary artery smooth muscle cells; actives raise or lower the signal.

Read-out in assay [7]: Monocyte Chemoattractant Protein-1 (MCP1), CCL2 (gene 6347)
In words: BSK_CASM3C_MCP1: BioMAP Diversity Plus: CASM3C Assay for Monocyte Chemoattractant Protein-1 (MCP1) Biomarker Activity (AID 2283046).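 Further: MCP-1 level quantified by ELISA 24 h after dosing.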 As to conditions: primary human coronary artery smooth muscle cells; actives raise or lower the signal.

Assay [8] can be described thus: BSK_CASM3C_Proliferation: Cell Proliferation Assessment in the BioMAP Diversity Plus: CASM3C Assay (AID 2283047).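 Further: sulforhodamine B total protein stain as relative cell number at 560 nm; sub-confluent cells exposed 48 h before staining; fitted both ways against DMSO so gain or loss of cell number.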 As to conditions: primary human coronary artery smooth muscle cells.
Read-out in assay [9]: Monokine induced gamma interferon (MIG), CXCL9 (gene 4283)
Put plainly: BSK_CASM3C_MIG: BioMAP Diversity Plus: CASM3C Assay for Monokine induced gamma interferon (MIG) Biomarker Activity (AID 2283048).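 Further: MIG protein level measured by ELISA.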 As to conditions: primary human coronary artery smooth muscle cells; actives raise or lower the signal.

Read-out in assay [10]: serum amyloid A (SAA), SAA1 (gene 6288)
In words: BSK_CASM3C_SAA: BioMAP Diversity Plus: CASM3C Assay for serum amyloid A (SAA) Biomarker Activity (AID 2283049).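 Further: SAA protein level quantified by ELISA.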 As to conditions: primary human coronary artery smooth muscle cells; actives raise or lower the signal.

Assay [11] can be described thus: BSK_CASM3C_SRB: Viability Assessment in the BioMAP Diversity Plus: CASM3C Assay (AID 2283050).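 Further: total protein by SRB staining as cytotoxicity measure in parallel cultures.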 To be noted: primary human coronary artery smooth muscle cells.
Read-out in assay [12]: Thrombomodulin, THBD (gene 7056)
Put plainly: BSK_CASM3C_Thrombomodulin: BioMAP Diversity Plus: CASM3C Assay for Thrombomodulin Biomarker Activity (AID 2283051).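 Further: thrombomodulin protein level measured by ELISA 24 h after dosing.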 To be noted: primary human coronary artery smooth muscle cells; actives raise or lower the signal.

Read-out in assay [13]: Tissue Factor, F3 (gene 2152)
In words: BSK_CASM3C_TissueFactor: BioMAP Diversity Plus: CASM3C Assay for Tissue Factor Biomarker Activity (AID 2283052).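 Further: cell surface tissue factor protein level read by ELISA.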 As to conditions: primary human coronary artery smooth muscle cells; actives raise or lower the signal.

Read-out in assay [14]: Urokinase-type plasminogen activator receptor (uPAR), PLAUR (gene 5329)
In words: BSK_CASM3C_uPAR: BioMAP Diversity Plus: CASM3C Assay for Urokinase-type plasminogen activator receptor (uPAR) Biomarker Activity (AID 2283054).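 Further: cell-surface uPAR protein level quantified by ELISA.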 As to conditions: primary human coronary artery smooth muscle cells; actives raise or lower the signal.

Read-out in assay [15]: Vascular cell adhesion molecule 1 (VCAM1), VCAM1 (gene 7412)
In words: BSK_CASM3C_VCAM1: BioMAP Diversity Plus: CASM3C Assay for Vascular cell adhesion molecule 1 (VCAM1) Biomarker Activity (AID 2283055).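 Further: VCAM-1 protein level quantified by ELISA on the cells.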 To be noted: primary human coronary artery smooth muscle cells; actives raise or lower the signal.

Read-out in assay [16]: Collagen III, COL3A1 (gene 1281)
In words: BSK_hDFCGF_CollagenIII: BioMAP Diversity Plus: hDFCGF Assay for Collagen III Biomarker Activity (AID 2283056). To be noted: primary human foreskin fibroblasts; actives raise or lower the signal. In outline:
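ELISA readout of Collagen III in human dermal (foreskin) fibroblasts, taken 24 h post-treatment. Gain or loss relative to DMSO vehicle fitted in both directions.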

Read-out in assay [17]: Epidermal growth factor receptor (EGFR), EGFR (gene 1956)
Put plainly: BSK_hDFCGF_EGFR: BioMAP Diversity Plus: hDFCGF Assay for Epidermal growth factor receptor (EGFR) Biomarker Activity (AID 2283057). As to conditions: primary human foreskin fibroblasts; actives raise or lower the signal. In outline:
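Primary human foreskin fibroblasts were exposed to compound for 24 h, after which cell-surface EGFR was quantified by ELISA. Activity was fitted bidirectionally against the DMSO negative control as baseline.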

Read-out in assay [18]: Interleukin-8 (IL8), CXCL8 (gene 3576)
In words: BSK_hDFCGF_IL8: BioMAP Diversity Plus: hDFCGF Assay for Interleukin-8 (IL8) Biomarker Activity (AID 2283058). To be noted: primary human foreskin fibroblasts; actives raise or lower the signal. In outline: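 IL-8 levels read by ELISA at 24 hours after dosing human skin fibroblast cultures. Parallel SRB staining assessed overt cytotoxicity, and gain or loss of signal was fitted against DMSO control.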

Assay [19] can be described thus: BSK_hDFCGF_Proliferation: Cell Proliferation Assessment in the BioMAP Diversity Plus: hDFCGF Assay (AID 2283059).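 Further: curves fitted for both rise and fall of signal versus DMSO baseline.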 As to conditions: primary human foreskin fibroblasts. A digest of the protocol: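 Total protein read at 560 nm after 0.1% SRB staining of TCA-fixed human skin fibroblasts, […]. Activity is fitted in both directions relative to DMSO as baseline.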

Read-out in assay [20]: Interferon-gamma inducible Protein 10 (IP10), CXCL10 (gene 3627)
Put plainly: BSK_hDFCGF_IP10: BioMAP Diversity Plus: hDFCGF Assay for Interferon-gamma inducible Protein 10 (IP10) Biomarker Activity (AID 2283053). To be noted: primary human foreskin fibroblasts; actives raise or lower the signal. In outline:
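Human foreskin fibroblast primary cells (hDFCGF system) were dosed with chemical and assayed at 24 h; IP-10 measured by ELISA. Activity fitted bidirectionally relative to DMSO negative control as baseline.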

Structures are written as SMILES. The source made the active and inactive calls. How the source made its calls: active means hit-call score of the fitted dose curve at least 0.9, where 1 is the maximum; inactive means score below 0.9.

Consider `CCOP(=S)(OCC)SCSc1ccc(Cl)cc1`, for which the result in assay [1], in assay [2], in assay [3], in [4], in assay [5] and in [6] was inactive. The outcome in assay [8], in [9], in assay [10], in [11], in assay [12] and in assay [14] was inactive. For the same compound, the outcome in assay [16], in assay [17], in assay [18] and in [19] was inactive. Besides, the AC50 in assay [7] was 0.272 µM (active); in [13], 16.5 µM (active); in assay [15], 1.6 µM (active).
On to `O=P1(N(CCCl)CCCl)NCCCO1` (centres undefined), for which the outcome in [1], in [2], in [3], in [4], in assay [5] and in assay [6] was inactive. In addition, the result in assay [7], in assay [8], in [9], in [10], in assay [11] and in [12] was inactive. The outcome in [13], in [14], in assay [15], in [16], in assay [17] and in assay [18] was inactive. Besides, the outcome in assay [19] was inactive.
`CCCCCCCc1ccc(O)cc1`: the outcome in assay [1], in [7], in assay [12], in assay [13] and in [17] was inactive. Moreover, the AC50 in [2] was 32.2 µM (active); in assay [3], 23 µM (active); in [4], 35.3 µM (active); in assay [5], 35.5 µM (active); in assay [6], 31.2 µM (active); in [8], 37 µM (active). In addition, the AC50 in assay [9] was 35.3 µM (active); in assay [10] it was 34.4 µM (active); in assay [11] it was 39 µM (active); in assay [20], 22.6 µM (active); in [14] it was 38 µM (active); in [15], 28.5 µM (active). In addition, the AC50 in assay [18] was 35.1 µM (active); in assay [19], 13.5 µM (active).
Take `CC(C)(C)OOC(C)(C)C`: the outcome in [1], in assay [2], in assay [3], in [4], in assay [5] and in assay [6] was inactive. For the same compound, the outcome in [7], in assay [8], in assay [9], in assay [10], in assay [11] and in assay [12] was inactive. Besides, the result in [13], in [20], in [14], in [15], in assay [16] and in assay [17] was inactive. Besides, the outcome in assay [18] and in assay [19] was inactive.
For the compound `CC(Cl)CN(C)C` (centres undefined), the outcome in assay [1], in [2], in assay [3], in [4], in assay [5] and in assay [6] was inactive. The result in [7], in assay [8], in assay [9], in [10], in assay [11] and in assay [12] was inactive. Also, the outcome in [13], in assay [20], in assay [15], in assay [17], in [18] and in assay [19] was inactive. Further, the AC50 in assay [14] is 0.177 µM (active).
In the case of `Nc1ccc([N+](=O)[O-])cc1Cl`, the outcome in assay [1], in assay [2], in assay [3], in assay [4], in assay [5] and in assay [6] was inactive. For the same compound, the outcome in [7], in assay [8], in assay [9], in assay [10], in [11] and in [12] was inactive. The result in assay [13], in assay [20], in [15], in assay [17], in assay [18] and in assay [19] was inactive. Further, the AC50 in assay [14] was 0.0567 µM (active).
Regarding `CCCCOCCOP(=O)(OCCOCCCC)OCCOCCCC`, the results for the AC50 in assay [1], in assay [13] and in [15] were 8.79 µM (active), 1.99 µM (active) and 0.016 µM (active), respectively. The outcome in assay [2], in assay [3], in assay [4], in assay [5], in [6] and in [7] was inactive. For the same compound, the outcome in assay [8], in assay [9], in assay [10], in assay [11], in assay [12] and in [20] was inactive. Further, the outcome in [14], in assay [17], in [18] and in [19] was inactive.

Usually AC50 stands for the concentration giving half of the maximal activity seen.
